Assay in all cases: NCI-60 one-dose screen, 48 h (100 = growth as untreated, 0 = no growth, -100 = all killed)
What all share (conditions): 10 µM unless noted

Experiment [1] has as its system MOLT-4 leukemia.
For experiment [2], the system named is SR leukemia.
The test system of experiment [3] is RPMI-8226 leukemia.
The test system of experiment [4] is OVCAR-8 ovarian.
For experiment [5], the system named is OVCAR-4 ovarian.
The test system of experiment [6] is SK-OV-3 ovarian.
Experiment [7] has as its system IGROV1 ovarian.
Experiment [8] relates to OVCAR-3 ovarian.
The subject of experiment [9] is HS 578T breast.
In experiment [10] the test system is NCI/ADR-RES ovarian.
Experiment [11] has as its system T-47D breast.
Experiment [12] deals with BT-549 breast.
The test system of experiment [13] is MDA-MB-435 melanoma.
Experiment [14] relates to SW-620 colon.
For experiment [15], the system named is MCF7 breast.
Experiment [16] concerns HCT-116 colon.
Experiment [17] relates to HCC-2998 colon.
Experiment [18] has as its system KM12 colon.
Experiment [19] concerns OVCAR-5 ovarian.

This is part of a sample that, as a whole, favours compounds with a hit. Of some 83,000 tested, about 20% had one in any assay.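 Activity criterion: percent growth below 10, measured after cells in 96-well plates were exposed to a single compound concentration for 48 hours.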 Values without a mark were called inactive. Active and inactive are the calls of the source.

As to `N#CCCc1ccccc1`, the growth is 94.5% in [1]; 91.8% in experiment [2]; 111% in [3]; 107% in experiment [4]; 110% in experiment [5]; 111% in [6]. Further, the growth in experiment [7] was 103%; in experiment [8], 119%; in [9] it was 118%; in experiment [10], 104%; in experiment [11], 112%; in [12], 106%. Moreover, the growth in [13] was 104%; in experiment [14] it was 102%; in [15], 92%; in [16] it was 104%; in experiment [17], 103%; in experiment [18] it was 109%.

On to `O=[N+]([O-])c1cc(Br)c(O)c(Br)c1`, for which the growth was 107% in experiment [1]; 102% in experiment [2]; 98.9% in experiment [3]; 99.1% in [4]; 115% in experiment [19]; 122% in experiment [5]. For the same compound, the growth was 103% in experiment [6]; 111% in [7]; 109% in experiment [9]; 104% in [10]; 115% in experiment [11]; 121% in [12]. Also, the growth in [13] is 111%; in [14] it was 108%; in experiment [15], 94.3%; in experiment [16] it was 97.3%; in [17], 96.1%.

Regarding `Cn1cc(-c2csc(-c3cn(CCCCN4CCOCC4)c4ccc(F)cc34)n2)c2cccnc21`, the growth in [1] is 46.7%; in experiment [2], 37%; in experiment [3], 49%; in [4] it was 81.3%; in [5] it was 84.5%; in experiment [6], 84%. For the same compound, the growth was 65.4% in experiment [7]; 90% in experiment [8]; 41.1% in experiment [9]; 76.8% in experiment [10]; 76.9% in [11]; 65.3% in experiment [12]. Besides, the growth in experiment [13] is 38.1%; in [14] it was 19.7%; in experiment [15], 78.4%; in experiment [16] it was 83%; in [17], 92.4%; in experiment [18], 52.5%.

Regarding `CC1=C2[C@H]3OC(=O)[C@@H](C)[C@@H]3CC[C@@]2(C)C=CC1=O`, the growth in experiment [1] is 104%; in experiment [2] it was 114%; in [3] it was 91%; in [4] it was 116%; in [19], 90.7%; in experiment [5], 110%. Moreover, the growth is 122% in experiment [6]; 129% in experiment [8]; 108% in experiment [9]; 13.8% in experiment [10]; 109% in experiment [11]; 115% in experiment [13]. Further, the growth in experiment [14] was 108%; in experiment [15] it was 103%; in [16], 118%; in experiment [18], 105%.

Consider `Nc1ccc2c(c1)Cc1cc(N)ccc1-2`, for which the growth was 104% in experiment [1]; 95% in experiment [2]; 68.6% in experiment [3]; 99.7% in experiment [4]; 107% in [19]; 95.5% in experiment [5]. Also, the growth is 82.3% in experiment [6]; 83.2% in [7]; 87.6% in experiment [8]; 84.4% in experiment [9]; 96.2% in experiment [10]; 67.3% in experiment [11]. In addition, the growth in [13] was 91.8%; in experiment [14], 98.9%; in [15], 59.9%; in experiment [16], 97.9%; in [17], 96.2%; in experiment [18] it was 82.6%.

For `Oc1cc(Cl)ccc1Oc1ccc(Cl)cc1Cl`, the growth in experiment [1] was 5.71% (active); in [2], 3.21% (active); in experiment [3], 9.47% (active); in [4], 10.7%; in [5] it was 29.9%; in experiment [6] it was 89.2%. For the same compound, the growth in [7] is 52.4%; in [8], 6.75% (active); in [9], -18.1% (active); in experiment [10], 7.74% (active); in [11] it was 17.9%; in experiment [12] it was 8.8% (active). For the same compound, the growth in experiment [13] was 15.1%; in experiment [14], 21%; in [15] it was 19.3%; in [16] it was 6.58% (active); in [17], 105%; in experiment [18] it was 21.9%.

`C=CC1CN2CCC1CC2C(O)c1ccnc2ccccc12` (stereo unspecified): the growth in experiment [1] was 258%; in [2], 344%; in experiment [3] it was 213%; in experiment [4] it was 127%; in [19] it was 116%; in [5], 129%. The growth is 133% in experiment [6]; 117% in experiment [9]; -15.5% (active) in experiment [10]; 135% in experiment [11]; 181% in [12]; 128% in [13]. In addition, the growth is 112% in [14], 116% in experiment [15], 110% in experiment [16] and 115% in [18].

With `COc1ccc(C(C#N)C(C)=O)cc1` (stereo unspecified), the growth in experiment [1] is 99.7%; in experiment [2], 98.8%; in experiment [3], 101%; in experiment [4], 95.5%; in experiment [19], 95.3%; in [5], 131%. Also, the growth is 99% in experiment [6]; 114% in experiment [7]; 108% in experiment [8]; 102% in [10]; 104% in experiment [11]; 100% in [12]. Besides, the growth was 123% in experiment [13]; 104% in experiment [14]; 102% in experiment [15]; 105% in experiment [16]; 98.5% in experiment [18].

As to `CC[C@H](C)[C@H](NC(=O)[C@H]1CCCCN1C)C(=O)N(C)[C@H](C[C@@H](OC(C)=O)c1nc(C(=O)NC23C4C5C2C2C3C4C52C(=O)OC)cs1)C(C)C` (stereo partly specified), the growth was 8.38% (active) in experiment [1]; 2.77% (active) in experiment [2]; 29.2% in experiment [3]; 16.5% in [4]; 50.3% in experiment [5]; 34.4% in experiment [6]. The growth was 21.9% in [7]; -7.47% (active) in experiment [8]; 34.3% in experiment [9]; 10.9% in experiment [10]; 73.3% in experiment [11]; -36% (active) in [12]. The growth was -0.902% (active) in [13]; 41.9% in experiment [14]; 13.7% in experiment [15]; 7.22% (active) in experiment [16]; 9.29% (active) in experiment [17]; -3.83% (active) in experiment [18].

As for `C[N+]1(C)CCCC1c1cccnc1` (stereo unspecified), the growth in experiment [1] was 102%; in experiment [2], 97.8%; in [4], 104%; in experiment [19], 109%; in experiment [5], 107%; in [6], 108%. Besides, the growth is 115% in [7]; 108% in experiment [8]; 89.2% in [9]; 111% in [10]; 96.5% in experiment [11]; 85.3% in experiment [12]. Moreover, the growth in experiment [13] was 108%; in experiment [14], 100%; in [15], 90.9%; in experiment [16], 92.5%; in experiment [17] it was 91.2%; in [18], 103%.

In the case of `Cc1nnc([S-])o1.[Au+].c1ccc([PH+](c2ccccc2)c2ccccc2)cc1`, the growth in experiment [1] is 38.6%; in experiment [2] it was 20.8%; in experiment [4] it was 44.8%; in experiment [19], 110%; in experiment [5], 60.4%; in [6], 111%. Besides, the growth in experiment [7] was 20.9%; in [8], -61.4% (active); in experiment [9], 30.4%; in experiment [10], 99.6%; in [11], 29.6%; in experiment [12], 34.1%. Besides, the growth was 43.9% in experiment [13]; -11.8% (active) in [14]; 10.3% in experiment [15]; 21.6% in experiment [16]; 80.2% in experiment [17]; 74.2% in [18].

Regarding `COC[C@H]1OC(=O)c2coc3c2[C@@]1(C)C1=C(C3=O)[C@@H]2CCC(=O)[C@@]2(C)C[C@H]1OC(C)=O`, the growth in [1] is 42.2%; in experiment [2], 12.1%; in experiment [3] it was 58.8%; in [5] it was 53.2%; in experiment [6], 39.9%; in [7] it was -28% (active). For the same compound, the growth in [8] is 41.7%; in experiment [10], 52.5%; in experiment [11] it was -2.63% (active); in experiment [12], 26.3%; in experiment [13], 60.3%; in experiment [14], 53.4%. Moreover, the growth in [15] is 21.5%; in experiment [16] it was 45.7%; in experiment [18], 51.2%.

Take `C/C(=C\c1ccn(-c2ccc(N)c(C(F)(F)F)c2)n1)[C@@H]1C[C@@H]2O[C@]2(C)CCC[C@H](C)[C@H](O)[C@@H](C)C(=O)C(C)(C)[C@@H](O)CC(=O)O1`: the growth is 10.2% in [1]; 7.67% (active) in experiment [2]; 28.4% in experiment [4]; 23% in experiment [19]; 55.1% in experiment [5]; 45% in experiment [6]. The growth in [7] is 40.4%; in experiment [8], -0.83% (active); in experiment [9] it was 25.1%; in [10], 0.324% (active); in experiment [11], 47.6%; in experiment [12] it was 28.2%. Also, the growth is -26.8% (active) in [13]; 44.5% in [14]; 17% in [15]; 9.04% (active) in experiment [16]; 0.272% (active) in [17]; 20.6% in experiment [18].

Take `CCCCOCCOP(=O)(OCCOCCCC)OCCOCCCC`: the growth is 92.3% in experiment [1]; 98.9% in experiment [2]; 107% in experiment [4]; 105% in [19]; 114% in [5]; 101% in experiment [6]. Moreover, the growth in [7] was 119%; in experiment [8] it was 118%; in [9], 95.5%; in experiment [10] it was 99.7%; in [11], 96.2%; in [12] it was 114%. Also, the growth in experiment [13] is 101%; in [14], 93.3%; in [15] it was 105%; in experiment [16], 115%; in experiment [17], 102%; in experiment [18], 120%.

Regarding `O=C(Cc1ccccc1)c1ccccc1`, the growth was 107% in [1]; 100% in experiment [2]; 108% in [4]; 108% in experiment [19]; 99.3% in experiment [5]; 113% in experiment [6]. The growth is 110% in experiment [7]; 106% in [8]; 90.3% in experiment [9]; 105% in [10]; 100% in experiment [11]; 100% in experiment [12]. In addition, the growth in experiment [13] was 102%; in experiment [14], 96.6%; in experiment [15], 92%; in [16] it was 101%; in experiment [17], 114%; in [18], 99.8%.

The values above are taken from PubChem BioAssay (NCI).
